Measurements taken from PubChem BioAssay (NCI).
About 79,000 compounds went through this panel and 15% of them were active in at least one assay; those are over-represented in the sample as a whole. Active and inactive are the calls of the source. Cut-off read from the data, not from the text of the source: active = growth inhibition above about 70%; inactive = the rest.

What was measured:
[1] = NCI Yeast Anticancer Drug Screen. Data for the rad50 strain (AID 155);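 note: 0% = growth of vehicle-only cultures of the same strain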; details: S. cerevisiae rad50 strain growth inhibition; at 50.0 µM; hits give high values
Method in brief: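 Growth of the mutant yeast was measured after compound exposure and referenced to vehicle-treated cultures.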

[2] = NCI Yeast Anticancer Drug Screen. Data for the mec2-1 strain (AID 157); details: S. cerevisiae mec2-1 strain, at 50.0 µM, hits give high values
Method in brief: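 Readout is yeast growth inhibition, normalised to vehicle-treated controls, in the mec2-1 strain exposed to compound.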

[3] = NCI Yeast Anticancer Drug Screen. Data for the sgs1 mgt1 strain (AID 161);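 note: 0% = growth of cultures given vehicle only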; details: S. cerevisiae sgs1 mgt1 strain, at 50.0 µM, hits give high values
Method in brief: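 Percent growth inhibition was derived by comparing compound-exposed mutant yeast with vehicle-exposed cultures. The strain carries alterations in DNA damage repair.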

[4] = NCI Yeast Anticancer Drug Screen. Data for the cln2 rad14 strain (AID 165);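 note: 0% = growth equal to vehicle treated cultures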; details: S. cerevisiae cln2 rad14 strain, at 50.0 µM, hits give high values
Method in brief: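 Relative to vehicle controls, growth inhibition of compound-treated cln2 rad14 yeast was recorded.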

[5] = NCI Yeast Anticancer Drug Screen. Data for the bub3 strain (AID 167); details: S. cerevisiae bub3 mutant strain, at 50.0 µM, hits give high values
Method in brief: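 Whole-cell yeast assay. The mutant strain was incubated with compounds, and growth inhibition was determined by comparison with vehicle-treated cells.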

[6] = NCI Yeast Anticancer Drug Screen. Data for the mlh1 rad18 strain (AID 175); details: S. cerevisiae mlh1 rad18 strain growth inhibition; at 50.0 µM; hits give high values
Method in brief: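 Test agents were incubated with a yeast strain of defined genotype (DNA damage repair defect). Inhibition of growth was derived by comparison with vehicle-exposed cultures.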

Measured: growth inhibition

CC(=O)OCCO
inactive: [1] 9.6% | [2] 3.5% | [3] -9.65% | [4] -6.35% | [5] -41.8% | [6] 17.6%

COC(=O)c1ccccc1N(C)C
inactive: [1] 0.55% | [2] -11.2% | [3] -3.8% | [4] 2.4% | [5] 2.65% | [6] 0.9%

CCC(C#N)(CC)c1ccccc1
inactive: [1] 16% | [2] 13.4% | [3] 11.1% | [4] 12.7% | [5] -3.2% | [6] 36.3%

COc1cc(-c2ccc(NC(=O)NC3CC3)c(OC)c2)ccc1NC(=O)NC1CC1
inactive: [1] -26.9% | [2] -23.2% | [3] -24.1% | [4] 3.15% | [5] -25.2% | [6] -25.8%

NC(N)=Nc1cc2ccccc2c2ccccc12
inactive: [1] -1.2% | [2] -7.15% | [3] -7.5% | [4] -14% | [5] -3% | [6] -4.95%

COC(=O)Nc1cccc(Cl)c1OC
inactive: [1] 8.6% | [2] -21.4% | [3] 0.45% | [4] 2.05% | [5] 3.55% | [6] -6.55%

CC(=O)Nc1cccc(Cl)c1C
inactive: [1] 17.6% | [2] 11.7% | [3] 1.35% | [4] 4.9% | [5] 8.85% | [6] -0.35%

CC1(O)CCCCC1O (configuration not stated)
inactive: [1] -8.1% | [2] -37.6% | [3] -8.3% | [4] -20.9% | [5] -13.8% | [6] -15.3%

Cc1ccccc1C1N=C2Oc3ccccc3C=C2C(=O)N1 (configuration not stated)
inactive: [1] 10.7% | [2] -11.8% | [3] 0.6% | [4] -9.55% | [5] -17.4% | [6] -32.5%

CCCC1(c2ccccc2)NC(=O)NC1=O (configuration not stated)
inactive: [1] 5.75% | [2] 0.3% | [3] -6.1% | [4] -81.1% | [5] 7.95% | [6] -13.7%

C/C=C/CC(C)C(O)C1C(=O)NC(CC)C(=O)N(C)CC(=O)N(C)C(CC(C)C)C(=O)NC(C(C)C)C(=O)N(C)C(CC(C)C)C(=O)NC(C)C(=O)NC(C)C(=O)N(C)C(CC(C)C)C(=O)N(C)C(CC(C)C)C(=O)N(C)C(C(C)C)C(=O)N1C (configuration not stated)
inactive: [1] 17.3% | [2] 8.3% | [3] -5.45% | [4] 25.6% | [5] 22.7% | [6] 18.1%

Cc1cc(C(C)(C)C)cc(C)c1Br
inactive: [1] -1.85% | [2] -0.85% | [3] -9.25% | [4] -15.3% | [5] 0.15% | [6] -1.65%

O=C(/C=C/C(=O)c1ccccc1)c1ccccc1
inactive: [1] 41.8% | [2] 16.4% | [3] 28.1% | [4] -31.4% | [5] 36% | [6] 51.1%

COCCCC/C(=N\OCCN)c1ccc(C(F)(F)F)cc1
inactive: [1] 26.5% | [2] 4.6% | [3] 12.6% | [4] -3.9% | [5] -0.35% | [6] 25.3%

CCOC(=O)/C(=C/c1ccc(OC)cc1)N(CC)CC
inactive: [1] -45.8% | [2] -22.7% | [3] -17.4% | [4] 0.5% | [5] -19.1% | [6] -20.4%

O=S(=O)(Cc1ccccc1)c1ccccc1
inactive: [1] 4.6% | [2] 1.1% | [3] 2.1% | [4] -0.8% | [5] -17.5% | [6] 23.9%

COc1ccccc1NC(=O)c1cc2cc(Br)ccc2cc1O
inactive: [1] 34.8% | [2] 41.1% | [3] 55.7% | [4] 41.6% | [5] 49% | [6] 34.2%

O=C(N/N=C\c1cc(Br)cc(Br)c1O)N/N=C/c1cc(Br)cc(Br)c1O
inactive: [1] 41.4% | [2] 10.2% | [3] 43% | [4] 21.9% | [5] 39% | [6] 33.2%

O=C(O)CCC(=O)OC(C1CO1)C(OC(=O)CCC(=O)O)C1CO1 (configuration not stated)
inactive: [1] -0.85% | [2] -16.5% | [3] -7.3% | [4] 3.3% | [5] -11.6% | [6] -44.7%

CCS(=O)(=O)CCCl
inactive: [1] 12.2% | [2] -5.1% | [3] 2.3% | [4] 5.9% | [5] 0.95% | [6] 5.85%

CC1=C(/C=C/C(C)=C/C=C/C(C)=C/CO)C(C)(C)CCC1
inactive: [1] 14.8% | [2] 4.45% | [3] -3.15% | [4] 10.7% | [5] -42.2% | [6] 6.55%

Cc1ccc(C)n1-c1ccsc1C(=O)NNC(=O)CCl
inactive: [1] -13.8% | [2] -17.8% | [3] 2.25% | [4] 22.9% | [5] -14.5% | [6] -3.85%

COc1ccccc1N1CCN(C(=S)Nc2ccccc2)CC1
inactive: [1] 32.3% | [2] -13.8% | [3] 0.8% | [4] -1.05% | [5] -2.7% | [6] 15.3%

COc1ccc(OC)c(/C=C2\CCc3ccccc3C2=O)c1
inactive: [1] 17.4% | [2] -30.1% | [3] 27.5% | [4] 7.4% | [5] 47.7% | [6] -23.6%

Oc1ccccc1-c1nnco1
inactive: [1] -1.9% | [2] -13.8% | [3] 0.35% | [4] 4.35% | [5] -2.15% | [6] -8.7%

CC1Cc2ccccc2O1 (configuration not stated)
inactive: [1] 2.7% | [2] 0.35% | [3] -3.7% | [4] -2.35% | [5] 2.9% | [6] 11%

O=c1[nH]n(-c2ccccc2)c(=O)cc1Cl
inactive: [1] -0.9% | [2] 2.25% | [3] -4% | [4] -0.3% | [5] 3.55% | [6] 2%

c1ccc2c(c1)Sc1ccccc1S2
inactive: [1] -6.95% | [2] 6.8% | [3] 22.1% | [4] -19.6% | [5] -3.6% | [6] -18.6%

Clc1ccc(-c2n[nH]c3c2Cc2ccccc2-3)cc1Cl
inactive: [1] -5.1% | [2] -10.8% | [3] 16.4% | [4] 16.4% | [5] 11.8% | [6] 7.45%

Cc1cc(/C=C/c2ccc3cc(N(C)C)ccc3[n+]2C)c(C)n1-c1ccccc1
active: [1] 87.2% | [2] 87.2% | [3] 92.8% | [4] 93.2% | [5] 70.8% | [6] 95.8%

CCCCNC1(C#N)CCN(Cc2ccccc2)CC1
inactive: [1] -2.25% | [2] -7.95% | [3] -5.9% | [4] 6.75% | [5] -1.25% | [6] -5.7%

CC(=O)Oc1ccc(Br)cc1C(=O)O
inactive: [1] -15.2% | [2] -24.2% | [3] -9.7% | [4] -26.9% | [5] -10.6% | [6] 4.15%

CCOC(=O)/C(C#N)=C/c1cccc(C)c1
inactive: [1] -19.4% | [2] 22.8% | [3] -25.2% | [4] 13.3% | [5] 23.2% | [6] -6.55%

CN(C)c1ccc(CNC(C(=O)c2ccccc2)c2ccccc2)cc1 (configuration not stated)
inactive: [1] -31% | [2] -5.35% | [3] -15.6% | [4] -17.4% | [5] 8.3% | [6] -20.9%

COC1=CC(=O)c2nc(Cl)ccc2C1=O
inactive: [1] 29% | [2] 9.95% | [3] 35.2% | [4] -1% | [5] 11.8% | [6] 24.6%

O=C1C=C(O)C(=O)C=C1O
inactive: [1] 4.45% | [2] -10.2% | [3] 14.9% | [4] 0.4% | [5] -2.35% | [6] 28.5%

O=C1c2ccccc2C(=O)c2c1ccc(C(=O)O)c2[N+](=O)[O-]
inactive: [1] 29.4% | [2] 16.6% | [3] 32.2% | [4] 31.8% | [5] 19.7% | [6] 28%

O=C(CCl)Nc1ccc2c(c1)C(=O)c1ccc(NC(=O)CCl)cc1C2=O
inactive: [1] 6.3% | [2] -4.85% | [3] 4.15% | [4] 1.7% | [5] -21.2% | [6] 21.9%

CN(C)c1ccc2nc3ccc(=N)cc-3sc2c1
inactive: [1] 4.55% | [2] -19.1% | [3] 18.6% | [4] 7.45% | [5] -15.2% | [6] 22.4%

COc1cccc(/C=N/NC(=S)NC2CC3CCC2C3)c1O (configuration not stated)
inactive: [1] -21.6% | [2] -33.1% | [3] -3.4% | [4] -9.9% | [5] -13.9% | [6] -3.5%

S=c1sc2ccccc2n1CN1CCCCC1
inactive: [1] 7.7% | [2] 14.8% | [3] 45% | [4] 10.6% | [5] 25.3% | [6] 15.8%

O=C(O)C(O)c1ccccc1 (configuration not stated)
inactive: [1] 20.2% | [2] -7.65% | [3] -5.7% | [4] -48% | [5] 11.3% | [6] 10.7%
